Assay results taken from PubChem BioAssay (EPA / NIEHS).
Calls of active or inactive are those of the source. How the source made its calls, unless noted: active means hit-call score of the fitted dose curve at least 0.9, where 1 is the maximum; inactive means score below 0.9.

Key:
[1] = target: Peroxisome proliferator-activated receptor gamma (Homo sapiens) (UniProt P37231); experiment: OT_PPARg_PPARgSRC1_1440: Odyssey Thera (OT) 24-hour Protein-Complementation Assay for Peroxisome Proliferator-activated Receptor Gamma/ SRC-1 Co-activator (AID 2283388; active means hit-call score of the fitted dose curve at least 0.9, where 1 is the maximum)
Chain of Peroxisome proliferator-activated receptor gamma (Homo sapiens) (P37231 whole entry, looked up, the tested form may be a part): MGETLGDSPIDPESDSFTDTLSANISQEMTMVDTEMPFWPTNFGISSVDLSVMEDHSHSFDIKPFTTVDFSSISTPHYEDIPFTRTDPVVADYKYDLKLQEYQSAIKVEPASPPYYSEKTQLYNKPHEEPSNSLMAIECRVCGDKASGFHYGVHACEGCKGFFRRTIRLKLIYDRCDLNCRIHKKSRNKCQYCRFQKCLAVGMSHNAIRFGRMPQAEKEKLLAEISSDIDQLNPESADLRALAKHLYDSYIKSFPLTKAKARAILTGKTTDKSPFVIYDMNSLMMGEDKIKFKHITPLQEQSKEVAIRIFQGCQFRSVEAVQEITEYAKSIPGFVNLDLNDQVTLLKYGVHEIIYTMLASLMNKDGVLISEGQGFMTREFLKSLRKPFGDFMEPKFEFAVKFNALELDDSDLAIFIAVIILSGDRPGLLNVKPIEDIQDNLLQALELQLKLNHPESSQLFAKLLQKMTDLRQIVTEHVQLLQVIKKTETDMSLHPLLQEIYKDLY
Summary of the method: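 HEK293T transiently transfected with PPARg/SRC-1 split-Venus YFP fusions 48 h before dosing, then treated 24 h at 37C. Fixed cells imaged; nuclear/cytoplasmic 488 nm fluorescence ratio, gain of signal versus DMSO.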

[2] = CEETOX_H295R_11DCORT: CeeTox H295R High-throughput Steroidogenesis Assay for 11-Deoxycortisol (11DCORT) (AID 2283432); settings: actives raise or lower the signal;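 on AC50: 11-deoxycortisol secreted into the medium measured by LC-MS/MS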
Summary of the method: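 H295R cells; 10 uM forskolin prestim 48 h; compound in 0.1% DMSO 48 h; media extracted with MTBE; 11-deoxycortisol by LC-MS/MS, 7-point standard curve; gain/loss vs DMSO baseline; viability by MTT in same wells.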

[3] = CEETOX_H295R_OHPREG: CeeTox H295R High-throughput Steroidogenesis Assay for OH-Pregnenolone (OHPREG) (AID 2283434); settings: actives raise or lower the signal
Summary of the method: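 Hormone levels in spent medium were measured by tandem mass spectrometry following liquid-liquid extraction. Cells (H295R) had been forskolin-stimulated (10 uM, 48 h) before a 48 h chemical exposure at 0.1% DMSO, with activity fitted in both directions against DMSO.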

[4] = CEETOX_H295R_CORTIC: CeeTox H295R High-throughput Steroidogenesis Assay for Corticosterone (CORTIC) (AID 2283437); settings: actives raise or lower the signal;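 further: corticosterone secreted into medium quantified by mass spectrometry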
Summary of the method: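 Corticosterone secreted into medium is measured by reverse-phase HPLC with tandem MS following liquid-liquid extraction. Cells are forskolin-stimulated (10 uM, 48 h) before 48 h test exposure; activity fitted in both directions against DMSO.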

[5] = CEETOX_H295R_CORTISOL: CeeTox H295R High-throughput Steroidogenesis Assay for Cortisol (AID 2283438); settings: actives raise or lower the signal;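 further: cortisol secreted into medium quantified by LC-MS/MS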
Summary of the method: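 H295R human adrenal cells were prestimulated 48 h with 10 uM forskolin, then exposed 48 h to test chemical (0.1% DMSO final). Medium cortisol was quantified by HPLC-MS/MS after MTBE extraction; bidirectional fitting relative to DMSO baseline.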

[6] = CEETOX_H295R_DOC: CeeTox H295R High-throughput Steroidogenesis Assay for DOC (AID 2283439); settings: actives raise or lower the signal
Summary of the method: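 H295R adrenal cells prestimulated 48 h with 10 uM forskolin, then exposed 48 h to test chemical (0.1% DMSO final). Medium 11-deoxycorticosterone extracted with MTBE, quantified by HPLC-MS/MS; bidirectional fit versus DMSO baseline; MTT viability in same wells.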

[7] = CEETOX_H295R_ESTRADIOL: CeeTox H295R High-throughput Steroidogenesis Assay for Estradiol (AID 2283440); settings: actives raise or lower the signal;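 further: estradiol secreted into medium quantified by LC-MS/MS after dansyl derivatisation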
Summary of the method: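 H295R cells pre-stimulated 48 h with 10 uM forskolin, then exposed 48 h to chemical in 0.1% DMSO. Medium estradiol quantified by MTBE extraction, dansyl derivatisation and HPLC-MS/MS; bidirectional fit versus DMSO; MTT viability required >/=70%.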

[8] = CEETOX_H295R_ESTRONE: CeeTox H295R High-throughput Steroidogenesis Assay for Estrone (AID 2283441); settings: actives raise or lower the signal;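 further: estrone secreted into medium measured by LC-MS/MS after dansyl derivatization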
Summary of the method: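 H295R cells; 48 h forskolin (10 uM) prestimulation; 48 h compound exposure, 0.1% DMSO final. Medium estrone: MTBE extraction, dansyl derivatization, HPLC-MS/MS. Bidirectional fit vs DMSO.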

[9] = CEETOX_H295R_PROG: CeeTox H295R High-throughput Steroidogenesis Assay for Progesterone (PROG) (AID 2283442); settings: actives raise or lower the signal;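 on AC50: human H295R adrenal cells primed with 10 µM forskolin before dosing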
Summary of the method: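 H295R adrenal cells prestimulated 48 h with 10 uM forskolin, then exposed 48 h to test chemical in 0.1% DMSO. Progesterone in medium quantified by HPLC-MS/MS after MTBE extraction; viability checked by MTT in same wells.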

[10] = CEETOX_H295R_ANDR: CeeTox H295R High-throughput Steroidogenesis Assay for Androstenedione (ANDR) (AID 2283436); settings: actives raise or lower the signal
Summary of the method: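 Read-out is androstenedione secreted into medium, measured by tandem mass spectrometry after liquid-liquid extraction. Cells were H295R, dosed for 48 h per modified OECD 456; activity fitted in both directions relative to DMSO.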

Measured: AC50

C=CCCCCCCCCC(=O)O
active: [3] 36500 nM
not listed: [10]
inactive: all other assays above

CN(C)c1ccc(Cc2ccc(N(C)C)cc2)cc1
active: [9] 3810 nM
inactive: [1] | [2] | [3] | [5] | [6]

Cc1c(-c2cccnc2)c2ccccc2n1CCCCC(=O)O
active: [9] 7250 nM
inactive: [1] | [3]

CCCCCCCCO
inactive: [1] | [2] | [5] | [6] | [8] | [9]

C[C@](N)(Cc1ccc(O)c(O)c1)C(=O)O
inactive: [1] | [9]

CCOc1cccc(-n2cc(C(=O)N3CCN(c4cc(C(=O)O)c5ccccc5c4)CC3)nc2-c2ccc(C)cc2)c1
not listed: [7] | [8]
inactive: all other assays above

O=C(O)c1cccc(N(Cc2cccnc2)c2ccc(OC(F)F)c(OC(F)F)c2)c1
inactive: [1] | [3] | [10] | [9]

Cn1c(=O)cc(Oc2ccc(F)cc2F)c2cnc(NCC(C)(C)O)nc21
active: [2] 8380 nM
not listed: [10]
inactive: all other assays above

CCC(C)(C)C(=O)O[C@H]1C[C@@H](C)C=C2C=C[C@H](C)[C@H](CC[C@@H]3C[C@@H](O)CC(=O)O3)[C@H]21
active: [2] 338 nM | [6] 581 nM | [9] 240 nM
not listed: [10]
inactive: all other assays above

CC[C@H](C)C(=O)O[C@H]1C[C@@H](C)C=C2C=C[C@H](C)[C@H](CC[C@@H]3C[C@@H](O)CC(=O)O3)[C@H]21
active: [2] 2840 nM | [3] 26 nM | [4] 94 nM | [6] 641 nM
not listed: [10]
inactive: all other assays above
